The results in this text go back to PubChem BioAssay (Tox21).

“And” between values parts separate entries of the source, which are not always exact repeats. Identical values can stand only once. Inconclusive results are not listed. The source holds several records for some structures; these can differ, active in one and inactive in another. The source made the active and inactive calls. Unless noted, calls come from the whole dose curve; as a rule, active = well fitted curve in the direction sought with a large enough effect in the repeat runs; inconclusive = weak or mixed curves; inactive = no such curve, though single readings can be large; an effect the other way counts as inactive or inconclusive.

A short description of test [1]: qHTS assay for small molecule agonists of the p53 signaling pathway (AID 651631; calls by dose curve; note: nearly all actives have a fitted effect of over 15% in size). Put shortly:
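Beta-lactamase reporter activity under p53 response elements was quantified in HCT-116 cells by FRET fluorescence, following 16 h incubation with test compounds at 37 °C and 2 h substrate development at room temperature.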
For orientation: qHTS replaces the single test concentration by a dilution series.

The nature of test [2]: qHTS assay for small molecules that induce genotoxicity in human embryonic kidney cells expressing luciferase-tagged ATAD5 (AID 651632). Note: nearly all actives have a fitted effect of over 15% in size. Put shortly: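 A rise in luciferase signal from ATAD5-tagged HEK293T cells marks genetic stress. Cells were exposed to compounds for 16 hr at 37C, 5% CO2, then luciferase was quantified after a 30 min room-temperature incubation with Amplite.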

Test [3] is described as follows: qHTS assay for small molecule agonists of the p53 signaling pathway - cell viability (AID 651633; calls by dose curve; note: nearly all actives have a fitted effect of over 30% in size; note: potency is the fitted concentration of half-maximal effect). Put shortly: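 p53RE-bla cells, seeded at 4,000 per well and rested 5 h at 37 C/5% CO2, received compounds in DMSO for 16 h at 37 C. CellTiter-Glo was then added, and luminescence was read after 30 min at room temperature to gauge cytotoxicity.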
Test [4] can be described thus: qHTS assay for small molecules that induce genotoxicity in human embryonic kidney cells expressing luciferase-tagged ATAD5 - cell viability (AID 651634; calls by dose curve; note: nearly all actives have a fitted effect of over 25% in size; note: potency is the fitted concentration of half-maximal effect). Put shortly: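 Cytotoxicity counter-readout: after 15.5 hr compound treatment at 37C, live-cell protease activity in ATAD5-luciferase HEK293T cells measured by CellTiter-Fluor fluorescence, 30 min development at 37C.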

A short description of test [5]: qHTS assay for small molecule disruptors of the mitochondrial membrane potential - cell viability (AID 720634; calls by dose curve; note: nearly all actives have a fitted effect of over 20% in size; note: potency is the fitted concentration of half-maximal effect). Put shortly:
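Cytotoxicity was quantified from ATP content by CellTiter-Glo luminescence in the same wells as the MMP dye read-out. HepG2 (2,000 cells/well) were plated overnight and exposed to compounds for 1 hr at 37 C.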

Test [6] can be described thus: qHTS assay for small molecule disruptors of the mitochondrial membrane potential (AID 720635). Note: potency is the fitted concentration of half-maximal effect. The gist of the method:
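HepG2 cells (2,000/well) attached overnight at 37C, then took compound for 1 hr at 37C, 5% CO2. Mito-MPS dye was added for 30 min; fluorescence was read at 490/535 nm (monomers) and 540/590 nm (aggregates).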

Test [7] is described as follows: qHTS assay to test for compound auto fluorescence at 590 nm (red) in HepG2 cells (AID 720674). The gist of the method:
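Rose Bengal sodium served as the red fluorophore standard. HepG2 monolayers (overnight attachment, MEM with 10% FBS) were exposed to test compounds for 1 hr at 37 C and read at Ex 540/Em 590 nm.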

The nature of test [8]: qHTS assay to test for compound auto fluorescence at 535 nm (green) in HepG2 cells (AID 720675).
Test [9] can be described thus: qHTS assay to test for compound auto fluorescence at 460 nm (blue) in HEK293 cells (AID 720678). Put shortly: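 Measured: blue fluorescence (Ex 405/Em 460 nm) of compound-treated HEK293 cells, incubated overnight at 37C with 5% CO2 and scaled to triamterene equivalents.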
Test [10] can be described thus: qHTS assay to test for compound auto fluorescence at 590 nm (red) in HEK293 cells (AID 720679). Put shortly:
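Using HEK293 cells at 2,000 per well, the screen added 23 nL of each compound after cell attachment and incubated overnight (37C, 5% CO2). The plate reader then captured red-label fluorescence, Ex/Em 540/590nm.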

In the case of `Cc1cc(Cl)ccc1OCC(=O)O`, the Potency entry in test [1], in test [3], in [4], in test [5] and in [6] was “inactive” each time. Moreover, the compound was classed as inactive in test [2], in [7], in test [8], in test [9] and in [10].
`CCCC[n+]1cccc(C)c1`: the Potency result in test [1], in [3], in test [4], in test [5] and in test [6] was “inactive” in each case. Besides, the compound was called inactive in [2], in test [7], in [8], in [9] and in [10].
With `CCCC[n+]1ccccc1`, the outcome in test [2], in test [7], in test [8], in test [9] and in test [10] was inactive. Moreover, the Potency entry in [3], in test [4], in test [5] and in test [6] was “inactive” each time.
On to `O=C(O)CCl`, for which the Potency result in test [3], in test [4], in test [5] and in test [6] was “inactive” each time. The compound was classed as inactive in [7], in test [8], in test [9] and in test [10].
Consider `CC[N+](CC)(CC)CC`, for which the Potency entry in test [3], in test [4], in test [5] and in test [6] was “inactive” each time. The result in test [7], in test [8], in [9] and in test [10] was inactive.
In the case of `CC(=O)O`, the Potency entry in [3] and in test [4] was “inactive” in each case. Moreover, the call in test [7], in test [8], in test [9] and in test [10] was inactive.
As for `CCCCCCn1cc[n+](C)c1`, the call in [2], in test [7], in test [8], in [9] and in [10] was inactive. Moreover, the Potency entry in test [3], in test [4] and in [5] was “inactive” throughout. Also, the Potency in test [6] is 11 µM (active) and 24.5 µM (active) and 22.2 µM (active).
Take `CCCCCCCCCCCCCC[P+](CCCCCC)(CCCCCC)CCCCCC`: the outcome in test [2], in [7], in [8], in test [9] and in test [10] was inactive. The Potency is 15.4 µM (active) and 19.5 µM (active) and inactive in [3]; 27.4 µM (active) and 24.5 µM (active) in test [4]; 30.8 µM (active) and 24.5 µM (active) and 1.72 µM (active) in [5]; 434 nM (active) and 616 nM (active) and 273 nM (active) in [6].
For `CCCn1cc[n+](C)c1`, the result in [2], in test [7], in test [8], in test [9] and in test [10] was inactive. The Potency result in test [4], in test [5] and in test [6] was “inactive” throughout.
With `CCCC[n+]1ccc(C)cc1`, the compound was classed as inactive in test [2], in test [7], in test [8], in test [9] and in test [10]. The Potency entry in test [3] and in test [4] was “inactive” in each case. The Potency result in test [5] is “inactive and 48.3 µM (active)”.
As for `CCC[N+]1(C)CCCC1`, the compound was classed as inactive in test [2], in [7], in test [8], in [9] and in test [10]. In addition, the Potency result in test [3], in [4], in [5] and in [6] was “inactive” in each case.
As to `O=S(=O)(O)O`, the Potency result in test [4], in test [5] and in test [6] was “inactive” in each case. In addition, the compound was called inactive in test [7], in test [8], in test [9] and in test [10].
As to `CN(C)[C@@H]1C(=O)C(C(N)=O)=C(O)[C@@]2(O)C(=O)C3=C(O)c4c(O)cccc4[C@@](C)(O)[C@H]3[C@H](O)[C@@H]12`, the Potency result in [4] and in [5] was “inactive” throughout. The Potency entry in test [6] is “inactive and 34.4 µM (active)”. The compound was classed as inactive in test [7], in test [8], in test [9] and in test [10].
In the case of `C[N+](C)(C)Cc1ccccc1`, the call in test [2], in [7], in test [8], in test [9] and in test [10] was inactive. In addition, the Potency entry in test [3], in test [4], in test [5] and in test [6] was “inactive” each time.
With `O=C(O)c1ccccc1O`, the Potency result in test [4] was “inactive”.
In the case of `CCCCCCCCn1cc[n+](C)c1`, the compound was called inactive in test [2], in [7], in [8], in test [9] and in [10]. The Potency entry in test [3], in test [4] and in test [5] was “inactive” in each case.
Consider `O=c1nc(O)n(Cl)c(=O)n1Cl`, for which the result in [2], in test [7], in [8], in [9] and in [10] was inactive. For the same compound, the Potency entry in [4], in test [5] and in test [6] was “inactive” each time.
For `CCCCCCCCCCn1cc[n+](C)c1`, the compound was classed as inactive in test [2], in test [7], in [8], in test [9] and in test [10]. In addition, the Potency result in test [3], in [4] and in test [5] was “inactive” throughout.
In the case of `C=CCOC(Cn1ccnc1)c1ccc(Cl)cc1Cl` (centres undefined), the outcome in test [2], in test [7], in [8], in test [9] and in [10] was inactive. Besides, the Potency result in test [3], in test [4] and in [5] was “inactive” each time.
In the case of `CC(Cl)(Cl)C(=O)O`, the result in test [2], in test [7], in test [8], in test [9] and in [10] was inactive. Further, the Potency entry in test [4], in [5] and in test [6] was “inactive” each time.
With `CCC[N+]1(C)CCCCC1`, the result in test [2], in [7], in test [8], in test [9] and in [10] was inactive. For the same compound, the Potency result in test [3], in test [4], in test [5] and in test [6] was “inactive” in each case.
On to `CCCC[n+]1ccccc1C`, for which the outcome in [2], in test [7], in [8], in test [9] and in [10] was inactive. The Potency result in test [3], in test [4], in test [5] and in test [6] was “inactive” throughout.
On to `CCCCn1cc[n+](C)c1C`, for which the result in test [2], in test [7], in test [8], in [9] and in test [10] was inactive. For the same compound, the Potency entry in test [3], in test [4], in [5] and in test [6] was “inactive” in each case.
Consider `CCCCCCCCCCCCn1cc[n+](C)c1`, for which the compound was classed as inactive in [2], in test [7], in [8], in [9] and in test [10]. Moreover, the Potency in [5] was 154 nM (active) and inactive.
For the compound `Oc1cccc2cccnc12`, the Potency result in [4] and in [5] was “inactive” each time. In addition, the compound was classed as inactive in test [7], in test [8], in test [9] and in [10].
With `CCCCCC[n+]1ccccc1`, the compound was classed as inactive in test [2], in test [7], in [8], in test [9] and in test [10]. The Potency result in test [3], in test [4] and in test [5] was “inactive” each time. In addition, in test [6], the Potency is 61.7 µM (active) and inactive.
Take `COc1ccccc1N`: the call in [2], in [7], in [8], in test [9] and in test [10] was inactive. Moreover, the Potency result in [3], in test [4], in [5] and in [6] was “inactive” throughout.
As for `COP(=O)(OC)OC=C(Cl)Cl`, the call in test [2], in [7], in test [8], in test [9] and in [10] was inactive. In addition, the Potency result in test [3], in [4], in test [5] and in test [6] was “inactive” in each case.
In the case of `O=c1[nH]c(=O)n(Cl)c(=O)n1Cl`, the result in [2], in test [7], in test [8], in test [9] and in test [10] was inactive. In addition, the Potency entry in [4], in [5] and in test [6] was “inactive” throughout.
On to `CCCCn1cc[n+](C)c1`, for which the Potency entry in test [4], in [5] and in test [6] was “inactive” in each case. Also, the compound was classed as inactive in test [7], in test [8], in test [9] and in [10].
For `CCCCCCCCCCCCOS(=O)(=O)O`, the result in test [2], in [7], in test [8], in test [9] and in [10] was inactive. Besides, the Potency entry in test [4], in test [5] and in test [6] was “inactive” each time.
As to `O=[N+]([O-])O`, the Potency entry in test [4] is “inactive”. The compound was called inactive in test [7], in test [8], in test [9] and in test [10].
With `CC[N+]1(C)CCCC1`, the compound was called inactive in test [2], in test [7], in test [8], in test [9] and in test [10]. The Potency result in test [3], in test [4], in test [5] and in [6] was “inactive” in each case.
Turning to `CCCCCCCCCCCC(=O)O`, the compound was classed as inactive in test [2], in [7], in test [8], in [9] and in test [10]. Also, the Potency entry in [3], in test [4], in test [5] and in test [6] was “inactive” throughout.
With `Cc1cc(Cl)ccc1N`, the compound was called inactive in test [2], in [7], in [8], in [9] and in test [10]. For the same compound, the Potency entry in [3], in test [4], in test [5] and in test [6] was “inactive” each time.
